# According to ChEMBL document CHEMBL5308504, “Tm Shift (DSF) assay results for EUbOPEN Chemogenomics Library” (2023):
# “And” between values parts separate entries of the source, which are not always exact repeats. Equal entries are not always repeated.
# Molecular target: T1, Transcription intermediary factor 1-alpha (Homo sapiens) (UniProt O15164)
# T1 sequence (whole entry): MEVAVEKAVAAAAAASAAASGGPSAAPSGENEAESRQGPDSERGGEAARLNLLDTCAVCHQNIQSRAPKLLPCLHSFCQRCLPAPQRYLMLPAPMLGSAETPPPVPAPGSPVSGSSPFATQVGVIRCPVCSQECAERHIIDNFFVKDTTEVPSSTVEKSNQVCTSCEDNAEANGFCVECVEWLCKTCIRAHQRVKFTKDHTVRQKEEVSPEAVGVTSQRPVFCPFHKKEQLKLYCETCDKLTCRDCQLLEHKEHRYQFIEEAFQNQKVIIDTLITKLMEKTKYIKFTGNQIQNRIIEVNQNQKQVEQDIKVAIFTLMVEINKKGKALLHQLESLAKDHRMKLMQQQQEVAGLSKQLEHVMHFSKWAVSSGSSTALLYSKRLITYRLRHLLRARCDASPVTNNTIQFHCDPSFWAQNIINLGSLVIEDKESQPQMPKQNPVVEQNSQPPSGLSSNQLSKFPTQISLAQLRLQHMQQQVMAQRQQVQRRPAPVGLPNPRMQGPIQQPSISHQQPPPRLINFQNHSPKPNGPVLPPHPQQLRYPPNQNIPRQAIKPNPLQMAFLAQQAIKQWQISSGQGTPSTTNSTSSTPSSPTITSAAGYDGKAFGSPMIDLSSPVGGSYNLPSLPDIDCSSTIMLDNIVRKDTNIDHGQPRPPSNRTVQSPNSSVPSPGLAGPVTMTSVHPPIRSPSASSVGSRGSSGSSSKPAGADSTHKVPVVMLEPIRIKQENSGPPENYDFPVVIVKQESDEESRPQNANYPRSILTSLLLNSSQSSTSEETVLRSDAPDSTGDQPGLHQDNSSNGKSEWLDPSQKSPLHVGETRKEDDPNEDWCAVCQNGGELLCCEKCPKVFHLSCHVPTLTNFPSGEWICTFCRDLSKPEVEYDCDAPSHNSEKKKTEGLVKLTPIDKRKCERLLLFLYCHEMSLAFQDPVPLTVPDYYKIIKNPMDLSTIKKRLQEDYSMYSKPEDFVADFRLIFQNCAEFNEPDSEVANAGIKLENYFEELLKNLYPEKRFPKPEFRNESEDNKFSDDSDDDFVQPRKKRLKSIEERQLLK
# Details: Compound concentration 20.0 uM, Protein concentration 2.0 uM, Result type QC Liability
row,Compound,ΔTm
1,COc1cc(C(=O)NCCOCCOCCOCC(=O)N[C@H](C(=O)N2C[C@H](O)C[C@H]2C(=O)NCc2ccc(-c3scnc3C)cc2)C(C)(C)C)ccc1Nc1ncc(C(F)(F)F)c(Oc2cccc3c2C(=O)CC3)n1,2.06 °C
2,CCS(=O)(=O)c1cc2cc(C[C@](O)(CC(C)(C)c3ccc(F)cc3C(N)=O)C(F)(F)F)[nH]c2cn1,0.37 °C
3,CCN(C)S(=O)(=O)Nc1cccc(-c2ccc3c(NC(=O)C4CC4)n[nH]c3c2)c1,-0.53 °C
4,Cc1csc(-c2nnc(Nc3ccc(Oc4ncccc4-c4ccnc(N)n4)cc3)c3ccccc23)c1,-1.04 °C
5,CCc1nc(-c2cccc(C)c2)c(-c2ccnc(NC(=O)c3ccccc3)c2)s1,-1.26 °C
6,CC(=O)N1CCN([C@H]2CCC[C@@H](NC(=O)c3cc4c(F)ccc(C)c4[nH]3)C2)CC1,-1.5 °C
7,Cc1ccccc1Oc1cc(-n2c(=O)cc(C(F)(F)F)[nH]c2=O)c2ccccc2c1Cl,-0.87 °C
8,N#Cc1c(SCc2csc(-c3ccc(Cl)cc3)n2)nc(N2CCCC2)c(C#N)c1-c1ccc(OCCO)cc1,0.42 °C
9,Cc1nc2cccnc2n2c(-c3cc([C@@]4(O)CCCOC4)ccc3Cl)nnc12,0.37 °C
10,COc1nc2ccc([C@@](O)(c3ccccc3)C3CCN(C(C)=O)CC3)cc2c(Cl)c1Cc1ccc(-n2cccn2)cc1,-0.87 °C
11,O=C(NC1CCNCC1)c1n[nH]cc1NC(=O)c1c(Cl)cccc1Cl,-1.34 °C
12,CC(C(=O)Nc1cc(C#N)ccc1CCCC(=O)O)c1ccc(F)c2ccccc12 (stereo not given),-1.35 °C
13,COc1cc(CN(CCN)C(=O)N[C@@H](C)c2ccccc2)ccc1OCc1ccccc1,-0.9 °C
14,CCS(=O)(=O)c1cc2cc(C[C@@](O)(CC(C)(C)c3ccc(F)cc3C(N)=O)C(F)(F)F)[nH]c2cn1,0.3 °C and -2.64 °C
15,NC(=O)c1ccc(-c2nc(-c3ccc4c(c3)OCCO4)c(-c3ccccn3)[nH]2)cc1,-0.21 °C
16,O=C(NCc1ccc(F)cc1)C1CCN(S(=O)(=O)c2cc(Cl)cc(Cl)c2)CC1,0.44 °C
17,COc1cc(-c2cc3ncccc3c(OC[C@H]3CNC(=O)C3)n2)cc(OC)c1OC1CCOCC1,-2.27 °C
18,O=C(O)c1ccnc(N2CC(O)(c3ccc(OCc4c(-c5c(Cl)cccc5Cl)noc4C4CC4)cc3Cl)C2)c1,-1.77 °C

row,Compound,ΔTm
1,CN(CCCCCCC1=C(c2cc(F)cc(F)c2)CCCc2cc(O)ccc21)CCCCS(=O)(=O)CCCC(F)(F)F,1.21 °C
2,O=C1CCCN1CCNc1nc(Nc2ccc(Cl)c(Cl)c2)ncc1C(F)(F)F,-1.81 °C
3,CNCc1ccc(-c2cc(-c3nc(-c4ccc(S(=O)(=O)C(C)C)cc4)cnc3N)on2)cc1,-0.96 °C
4,CC(C)Oc1ccc(Cc2ccc(NC3=NCCN3)cc2)cc1,-0.24 °C
5,CC#CCC(C)[C@H](O)/C=C/[C@@H]1[C@H]2C/C(=C/CCCC(=O)O)C[C@H]2C[C@H]1O (stereo not given in full),0.19 °C
6,COc1cc(F)ccc1-c1ncnc(Nc2cccc(C[S@](C)(=N)=O)c2)n1,-1.99 °C
7,FC(F)c1cncc(-c2ccc3ncc4nnc(C5=CCCOCC5)n4c3c2)c1,0.23 °C
8,C#Cc1cnc2[nH]cc(-c3cccc4c3CCN4C(=O)[C@@H]3CCCN3C#N)c2c1,-0.61 °C
9,CC(=O)c1c(C)c2cnc(Nc3ccc(N4CCN(CCOCCOCCOCCNC(=O)COc5cccc6c5C(=O)N(C5CCC(=O)NC5=O)C6=O)CC4)cn3)nc2n(C2CCCC2)c1=O (stereo not given),0.27 °C
10,CC1(C)CCN(C(=O)C2CN(c3c4c(nc5ccnn35)CCNCC4)C2)C1,0.23 °C
11,CC(C)(C)C(=O)NCc1ccc(Cl)c(C(=O)Nc2ncc[nH]2)c1,-0.67 °C
12,CN(C(=O)c1ccccc1)c1ccc2c(c1)[nH]/c(=N\C(=O)c1ccc(Br)s1)n2CCC(N)=O,-1.25 °C
13,COc1ccc(C(=O)N[C@H](C)c2cccc(C(=O)Nc3nc4c(s3)CN(C)CC4)c2)cc1C,-2.54 °C
14,CC(=O)c1c(C)c2cnc(Nc3ccc(N4CCN(CCCCNC(=O)COc5cccc6c5C(=O)N(C5CCC(=O)NC5=O)C6=O)CC4)cn3)nc2n(C2CCCC2)c1=O (stereo not given),-3.15 °C
15,Cc1cn(CCN2CCN(c3ccccc3-c3cc(C#N)cc(C(=O)NCCCN4CCCC4)c3)CC2)c2ccccc12,-1.92 °C
16,C[C@H]1CN(C2COC2)CCN1c1ccc(Nc2cc(-c3ccnc(N4CCn5c(cc6c5CC(C)(C)C6)C4=O)c3CO)cn(C)c2=O)nc1,0.42 °C
17,Cc1c(-c2c(F)cc(C(N)=O)c3[nH]c4c(c23)CC[C@H](C(C)(C)O)C4)cccc1-n1c(=O)c2cccc(F)c2n(C)c1=O,0.6 °C
